# ULK1 primary: blocks human autophagy kinase ULK1; AlphaScreen Atg13 phosphorylation by ULK1, luminescence; AID 1259251; inhibition, % at 5.96 µM; O75385; hit rate 1.9% among 30,000; in the data active = inhibition above about 43%;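 note: 0% = median of compound wells and 100% = no enzyme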
# ASK1 inh: inhibitors of human ASK1 kinase; Q99683; AlphaScreen MKK6 phosphorylation by ASK1, luminescence; inhibition, % at 7.44 µM; hit rate 0.99% among 22,000; AID 1159602; in the data active = inhibition above about 35%;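 note: 0% = median of compound wells and 100% = no enzyme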
# TruHits interf: counter-screen for ASK1 inhibitors: AlphaScreen optical interference. shares compounds with ASK1 inh. AlphaScreen TruHits beads, signal interference counterscreen. IC50, µM. hit rate 20% among 220;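 active = IC50 of 10 µM or lower in the counterscreen; inactive = IC50 above 10 µM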;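 note: loss of AlphaScreen light from TruHits beads alone with no ASK1 enzyme present; potency of signal reduction so a low IC50 flags an assay artifact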
# Numbers without * were called inactive; i = inactive; x = not tested or not shown. In the library only some 2.5% were active in any assay of this set; here they are far more common.
SMILES,ULK1 primary,ASK1 inh,TruHits interf
CN(C)c1cccc(Nc2nccc(Nc3ccc4c(c3)OCO4)n2)c1,-1.8,36.3*,i
CCCNc1ncnc2c1nc(-c1ccc(C(N)=O)cc1)n2C(C)C,-5.2,6.9,x
COc1ccc(CCNC(=O)c2ccnc(Nc3cccc(N(C)C)c3)c2)cc1,-0.5,40.7*,>20
O=C(NCCO)C1CCN(c2ccc(N3CCCC3CO)nn2)CC1 (centres undefined),-3.8,-4.7,x
c1cncc(CNc2nc(N3CCc4ccccc4C3)nc3c2ncn3C2CCCCC2)c1,12.5,-5.6,x
Cc1cc(N/N=C\c2ccc(O)cc2)nc(NS(=O)(=O)c2ccccc2)n1,1.1,x,x
Cc1ccc(-c2ncn(-c3ccc(Nc4cc(-c5cnn(C)c5)c(Cl)cn4)cc3)n2)cn1,-26.1,-18.3,x
Nc1cc(C2=C3C=CN=C3C(=O)NCC2)c(O)[nH]1,71.3*,38.3*,>19.2
c1ccc(N2CCN(c3nc(Nc4ccc(N5CCOCC5)cc4)c4ncn(-c5ccsc5)c4n3)CC2)nc1,-2.8,45.3*,>20
Cc1cc(NCCOc2ccccc2)nc(Nc2cccc(N(C)C)c2)n1,9.0,56.6*,6.04*
CC(=O)c1cccc(-c2nc(NCc3cccc(C(F)(F)F)c3)c3ncn(Cc4ccc(C(F)(F)F)cc4)c3n2)c1,-11.9,5.1,x
c1ccc(Nc2nc(NC3CC3)c3ncn(C4CCCCC4)c3n2)nc1,-11.1,1.5,x
CCCNc1cc(C)nc(N2CCN(Cc3ccc4c(c3)OCO4)CC2)n1,11.3,11.4,x
Oc1ccc(CCNc2nc(N3CCN(c4ccccn4)CC3)nc3c2ncn3C2CCCCC2)cc1,17.9,26.4,x
Cc1c[nH]c2ncnc(-c3ccc(NC(=O)Nc4ccccc4)cc3)c12,-4.2,39.2*,>19.2
FC(F)(F)c1ccc(Cn2cnc3c(Nc4ccc5c(c4)OCO5)nc(Nc4ccccc4)nc32)cc1,-3.7,40.8*,>22
Cc1ccc(-c2cccc3cnc(Nc4ccc(-n5cnc(C)n5)cc4)nc23)cn1,19.8,39.1*,>19.2
FC(F)(F)c1cccc(CNc2ccnc(NCCN3CCOCC3)n2)c1,-12.2,-27.5,x
Nc1cccc(-c2nc3ncnc(Nc4ccc(N5CCOCC5)cc4)c3[nH]2)c1,6.0,36.1*,>18.2
Oc1ccc(CCNc2nc(N3CCN(c4ccccn4)CC3)nc3c2ncn3-c2ccsc2)cc1,1.7,38.8*,>21.3
O=C1CCCN1CCCNc1nc(Nc2ccc(-n3ccnc3)cc2)nc2c1ncn2-c1ccsc1,25.3,47.2*,>19.9
O=C1CCCN1CCCNc1ccnc(NCCCN2CCCC2=O)n1,0.0,-5.7,x
Cc1nc2ccc(Nc3nccc(-c4cncc(N5CCOCC5)c4)n3)cc2o1,-13.8,15.8,x
COc1cc2nc(Nc3ccc(N4CCOCC4)cc3)nc(Nc3ccccc3)c2cc1OC,-11.3,56.2*,8.51*
CN(C)Cc1cnc(Nc2ccc(N3CCOCC3)cc2)cc1Nc1ccccc1C#N,5.4,12.8,x
SMILES,ULK1 primary,ASK1 inh,TruHits interf
CN(C)CCCOc1cc(-c2cn[nH]c2)c(F)cc1NC(=O)C(N)c1ccc(Cl)cc1 (centres undefined),19.6,10.2,x
O=C(NCCN1CCOCC1)c1ccc2nc(-c3cccs3)sc2c1,-2.1,9.1,x
CNC(=O)c1cccc(Nc2cc(Nc3ccc(N4CCOCC4)cc3OC)ncc2C(F)(F)F)c1,17.7,20.6,x
Cc1noc(C)c1-c1nc(NCc2cccc(C(F)(F)F)c2)c2[nH]cnc2n1,-5.9,-4.4,x
CC(C)n1c(N2CCN(Cc3ccc4c(c3)OCO4)CC2)nc2c(NCc3cccnc3)ncnc21,13.7,8.2,x
Oc1ccc(CCNc2nc(NCCN3CCOCC3)nc3c2ncn3-c2ccccc2)cc1,3.9,3.3,x
COc1cc(Nc2nc(-c3ccc(C(N)=O)cc3)nc3c2ncn3C2CCCCC2)cc(OC)c1OC,19.7,40.4*,>20
CC(C)CNC(=O)c1ccc2c(c1)CC(c1nc3ncc(-c4ccnc(N)n4)cc3[nH]1)CO2 (centres undefined),22.5,42.3*,>19.2
Cc1ccccc1COC(=O)Nc1ccc(-c2cn[nH]c2)cc1,0.5,2.4,x
Fc1ccc(-c2cnc(N3CCCCC3)nc2)cc1,-6.6,x,x
c1cc(-n2cnc3c(Nc4ccc(N5CCOCC5)cc4)nc(NCc4ccc5c(c4)OCO5)nc32)cs1,10.2,40.8*,>19.9
Cc1noc(C)c1-c1ccc(C(=O)NCCO)s1,-8.1,-8.3,x
NC(=O)c1ccccc1Nc1cc(NC(=O)Cc2ccc3ccccc3c2)ncc1C(F)(F)F,25.4,3.2,x
Cc1ncn(-c2ccc(Nc3ncc4cccc(-c5ccnc(N6CCOCC6)c5)c4n3)cc2)n1,15.9,24.0,x
CNC(=O)c1ccccc1Nc1cc(NC(=O)CCc2ccccc2)ncc1C(F)(F)F,34.9,15.5,x
